# In the library only some 8.2% were active in any assay of this set; here they are far more common.
# KB-V1 MDR tox: KB-V1 MDR subline cytotoxicity. KB-V1 MDR cells viability, CellTiter-Glo, 72 h. Potency, µM (series often up to 46.1 µM), most hits filed as cytotoxic. 400,000 tested, 3.4% active. AID 1347076; further: on the % scale 0 is the no-effect control and ±100 the full control effect; nearly all actives have a fitted effect of over 60% in size
#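 Luminescent ATP read-out (CellTiter-Glo, 10 min) measures survival of drug-selected KB-V1 MDR cells after 72 h, 37 degrees C compound exposure. Medium: phenol-red-free DMEM, 10% FBS. Values from fitted concentration-response curves.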
# KB-3-1 cytotox: kills parental KB-3-1 adenocarcinoma cells. Potency, µM (top dose mostly 46.1 µM), actives largely listed as cytotoxic. AID 1347075. 400,000 tested, 1.4% active. KB-3-1 viability, CellTiter-Glo ATP luminescence, 72 h; further: on the % scale 0 is the no-effect control and ±100 the full control effect; nearly all actives have a fitted effect of over 60% in size
#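 Multi-concentration cytotoxicity screen in KB-3-1 cells grown in DMEM lacking phenol red with 10% FBS. After 72 h at 37 °C with compound, ATP-dependent luminescence was recorded.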
# MCF10A rereplic: inducers of DNA re-replication in MCF 10A breast cells; MCF 10A DNA re-replication, Hoechst nuclear intensity, 48 h; Potency, µM (doses to about 46.1 µM), without a hit: top-dose activity, positive = re-replication, actives largely listed as activators; 350,000 tested, 2.9% active; AID 624296; further: % of control where 0% means no effect; nearly all actives have a fitted effect of over 50% in size
# SW480 rereplic: induces DNA re-replication in SW480 colon adenocarcinoma cells; SW480 DNA re-replication, Hoechst DNA content imaging, 48 h; Potency, µM (titrated, usually from 46.1 µM), for the others: at the highest dose re-replication activation, usual class: activators; 340,000 tested, 1.8% active; AID 624297; further: % of control where 0% means no effect; nearly all actives have a fitted effect of over 55% in size
#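 250 cells/well; 23 nL cpd via pin tool; 48 hr, 37 C, 5% CO2; Hoechst 40 min; imager read of total nuclear intensity, ex 405/em 500-530 nm.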
# ELG1 DNA repair: blocks ELG1-dependent DNA repair in HEK293T cells; AID 504467; HEK293T ELG1-luciferase reporter, luminescence, 16 h; DNA damage induced by 5-fluorouridine; Potency, µM (series often up to 46.1 µM), for inactives: at the top dose activity change, negative = inhibition, hits mostly inhibitors; 330,000 tested, 2.3% active; further: on the % scale 0 is the no-effect control and ±100 the full control effect; nearly all actives have a fitted effect of over 55% in size
#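 Reporter activity after DNA damage by 5-fluorouridine is monitored. Compound-treated cells incubate 16 hr at 37 °C, then ONE-Glo is added for 30 min before luminescence reading.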
# * hit, by the source's call; i = inactive; ? = inconclusive; nt = not tested or not shown. The call rests on the fitted dose curve; in most records, active means well fitted curve in the direction sought with a large enough effect; inconclusive means small, poorly fitted or top-dose-only effect, or another doubt; inactive means no such curve, though single readings can be large; an effect the other way counts as inactive or inconclusive. Potency means the concentration at half of the fitted maximal effect.
SMILES,KB-V1 MDR tox,KB-3-1 cytotox,MCF10A rereplic,SW480 rereplic,ELG1 DNA repair
CC1CN(C(=O)CCCN2C(=O)c3ccccc3C2=O)CC(C)O1 (centres undefined),i,i,5%,5%,-6%
COc1ccccc1-c1c(C)nn2c(N3CCCCCC3)cc(C)nc12,?,?,?,26%,23µM*
CCCC(=O)N(CCc1ccc(OC)cc1)Cc1nc2ccccc2c(=O)[nH]1,15µM*,i,5%,-2%,?
CCOCCc1nn2c(=O)cc(COC(=O)c3ccco3)nc2s1,i,i,nt,nt,nt
Cc1ccnc(NC(=O)c2ccc3c(c2)NC(=O)C(C)S3)c1 (centres undefined),i,18µM*,3%,5%,?
CCN1CCN(C(=S)c2ccc(Cl)c(Cl)c2)CC1,15µM*,i,2%,-1%,0%
CC[C@@H](C)C(N)C(=O)O (some centres undefined),nt,nt,12%,-8%,nt
Cc1ccc(/C=C/C(O)=C2/C(=O)N(C)C3(C)CC2c2ccccc2O3)cc1 (centres undefined),i,15µM*,?,?,?
Cc1ccc(C(OCC(O)CNC(CO)C(O)c2ccc([N+](=O)[O-])cc2)c2ccccc2)cc1 (centres undefined),16µM*,i,?,?,26%
c1csc(-c2csc3ncnc(NCCCN4CCOCC4)c23)c1,3.3µM*,?,0%,-1%,?
OC1OC[C@@H](O)[C@H](O)[C@@H]1O (some centres undefined),nt,nt,2%,3%,nt
COc1nc(Nc2ccc([N+](=O)[O-])cc2)nc(NC(C)C)n1,12µM*,i,2%,-8%,?
COc1ccc(C2CC(c3cccs3)=NN2S(=O)(=O)c2ccc(C)cc2)cc1 (centres undefined),i,i,14%,6%,nt
CC(O)C(NS(=O)(=O)c1ccc(Cl)cc1)C(=O)OCC(=O)c1c[nH]c2ccccc12 (centres undefined),i,i,22%,3%,?
COc1ccc(NC(=O)CSc2nc(C3CC3)nc3ccccc23)cc1,?,?,?,13µM*,-16%
C=C1NN(CC2CC2)C(=O)N1c1ccc(OCc2ccccc2)cc1,i,i,nt,nt,nt
CC(=O)Nc1ccc(S(=O)(=O)NC2CC(=O)N(c3ccc(C)c(C)c3)C2)cc1 (centres undefined),i,i,-1%,1%,7%
C[n+]1ccccc1COc1ccc(C(C)(C)C)cc1,?,23µM*,22%,-691%,-12%
CCCC(=O)N1CCCC1(C)C(=O)Nc1ccc2cn[nH]c2c1 (centres undefined),i,i,nt,nt,nt
COc1ccc(N2CCN(C(=O)Cn3cnc4nc5c(cc4c3=O)CCCC5)CC2)cc1,i,i,nt,nt,nt
O=C(COC(=O)CNC(=O)c1ccc(Cl)c([N+](=O)[O-])c1)NCC1CCCO1 (centres undefined),i,i,-2%,-1%,9%
CCCOc1cccc(-c2cc(C(=O)N/N=C/c3cccnc3)c3ccccc3n2)c1,?,i,?,?,16µM*
O=C(CSc1nc2ncccc2[nH]1)Nc1cc(F)ccc1F,i,i,nt,nt,nt
O=C(N/N=C/c1cc([N+](=O)[O-])ccc1O)c1ccc(COc2ccc3c(c2)CCC3)o1,?,?,?,?,6.5µM*
COc1cccc(CNCCc2c[nH]c3ccccc23)c1OCc1ccc(F)cc1,16µM*,?,?,?,-18%
COc1ccc(-c2nc(CSCC(=O)NCc3ccco3)c(C)o2)cc1,13µM*,i,-1%,-7%,18%
COc1ccc(/C=C/C(=O)OCC(=O)NCc2ccccc2)cc1OC,i,?,23µM*,16%,-5%
Cc1cccc(NC(=O)CCCN=C2NS(=O)(=O)c3ccccc32)c1C,i,i,-5%,-9%,?
Cc1ccc2c(c1)c1c3n2CCCNC3CCC1 (centres undefined),i,i,-1%,10%,19%
Cc1sc(NC(=O)c2ccccc2)c(C(c2ccc(Cl)cc2)N2CCN(CCO)CC2)c1C (centres undefined),?,21µM*,?,24%,-14%

# Bioassay records from PubChem.
